Assay results: the supplement of paper PMC12494721
Where a name gives a salt, the structure may show the parent alone.

Tests used:
Conditions in all cases: incubation time: 27 h, anaerobic, 37 °C;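 for the amine columns active = adjusted P below 0.05 in both replicates with a change the same way and a mean fold change under 0.8 or over 1.25; inactive = the rest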
[1] = test system: Clostridium sporogenes DSM 1664; experiment: growth (OD595) fold change vs plate DMSO controls (fold change (ratio)); higher = more growth
Outline: (§1)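 To obtain OD, 595 nm absorbance readings were blank-subtracted, corrected for compound background using 20 µM compound solutions in water, and multiplied by a calibration factor of 5. They came from 96-well mGAM cultures grown anaerobically for 27 h at 37 °C and shaken before reading. Growth is the fold change relative to the median of plate DMSO controls. Two biological replicates were averaged, and fold changes above 1.5 were set to NA.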

Escherichia coli IAI1 [2] = experiment: as above
Outline: as §1

[3] = test system: Klebsiella aerogenes DSM 30053; experiment: as above
Outline: as §1

[4] = test system: Ruminococcus gnavus DSM 108212; experiment: as above
Outline: as §1

[5] = test system: Klebsiella aerogenes DSM 30053; experiment: fold change of Histamine concentration vs plate DMSO controls (fold change (ratio)); higher = more amine produced, active = hit call of the paper (significant change in both replicates, either direction)
Outline: (§2)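 Amines were quantified by LC–triple-quadrupole MS in dynamic MRM mode against external calibration curves, with drift correction within each batch. The samples were whole anaerobic mGAM cultures of four gut bacterial strains, grown for 27 h at 37 °C in 80 µL wells and extracted with cold acetonitrile/methanol with 0.1% formic acid, then centrifuged. Values are reported as fold change over DMSO controls on the same plate. The mean of 2 biological replicates is given.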

[6] = test system: Clostridium sporogenes DSM 1664; experiment: fold change of Tryptamine concentration vs plate DMSO controls (fold change (ratio)); higher = more amine produced, active = hit call of the paper (significant change in both replicates, either direction)
Outline: as §2

[7] = test system: Ruminococcus gnavus DSM 108212; experiment: as above
Outline: as §2

Escherichia coli IAI1 [8] = experiment: fold change of Putrescine concentration vs plate DMSO controls (fold change (ratio)); higher = more amine produced, active = hit call of the paper (significant change in both replicates, either direction)
Outline: as §2

[9] = test system: Klebsiella aerogenes DSM 30053; experiment: as above
Outline: as §2

Escherichia coli IAI1 [10] = experiment: fold change of Cadaverine concentration vs plate DMSO controls (fold change (ratio)); higher = more amine produced, active = hit call of the paper (significant change in both replicates, either direction)
Outline: as §2

[11] = test system: Klebsiella aerogenes DSM 30053; experiment: as above
Outline: as §2

[12] = test system: Ruminococcus gnavus DSM 108212; experiment: fold change of 2-Phenylethylamine concentration vs plate DMSO controls (fold change (ratio)); higher = more amine produced, active = hit call of the paper (significant change in both replicates, either direction)
Outline: as §2

Row | SMILES | growth [1] | growth (Escherichia coli IAI1 [2]) | growth [3] | growth [4] | fold change of Histamine concentration [5] | fold change of Tryptamine concentration [6] | fold change of Tryptamine concentration [7] | fold change of Putrescine concentration (Escherichia coli IAI1 [8]) | fold change of Putrescine concentration [9] | fold change of Cadaverine concentration (Escherichia coli IAI1 [10]) | fold change of Cadaverine concentration [11] | fold change of 2-Phenylethylamine concentration [12]
1 | OC[C@H]1O[C@@](CO)(O[C@H]2O[C@H](CO)[C@@H](O)[C@H](O)[C@H]2O)[C@@H](O)[C@@H]1O [Sucrose] (50 µM) | 1.08 | 0.938 | 1.09 | 1.12 | 0.917 (inactive) | 1.07 (inactive) | 1.08 (inactive) | 1 (inactive) | 0.977 (inactive) | 0.964 (inactive) | 1.05 (inactive) | 1.12 (inactive)
2 | CCOC1O[C@H]([C@@H](COCc2ccccc2)OCc2ccccc2)[C@H](OCc2ccccc2)[C@H]1O (stereo not given in full) [Tribenoside] (20 µM) | 0.917 | 0.959 | 0.99 | 0.972 | 1.06 (inactive) | 0.969 (inactive) | 0.966 (inactive) | 1 (inactive) | 1.03 (inactive) | 1.01 (inactive) | 0.987 (inactive) | 0.961 (inactive)
3 | CCc1c(C)[nH]c2c1C(=O)C(CN1CCOCC1)CC2 (stereo not given) [Molindone hydrochloride] (20 µM) | 0.781 | 1.07 | 1 | 1.1 | 1.02 (inactive) | 1.02 (inactive) | 1.07 (inactive) | 1.03 (inactive) | 0.987 (inactive) | 0.906 (inactive) | 1.01 (inactive) | 1.08 (inactive)
4 | CCCN(CCC)C(=O)C(CCC(=O)O)NC(=O)c1ccccc1 (stereo not given) [Proglumide] (20 µM) | 0.898 | 1.36 | 1.01 | 0.78 | 0.906 (inactive) | 1.44 (active) | 1.06 (inactive) | 1.31 (active) | 0.919 (inactive) | 0.929 (inactive) | 1.01 (inactive) | 1.11 (inactive)
5 | CC[N+](CC)(CC)CCOc1cccc(OCC[N+](CC)(CC)CC)c1OCC[N+](CC)(CC)CC [Gallamine triethiodide] (20 µM) | 1.09 | 1.02 | 1.05 | 0.905 | 0.862 (inactive) | 1.12 (inactive) | 1.09 (inactive) | 1.06 (inactive) | 0.945 (inactive) | 0.947 (inactive) | 1.04 (inactive) | 1.06 (inactive)
6 | Cc1ncc([N+](=O)[O-])n1CCO [Metronidazole] (20 µM) | 0.00188 | 1.04 | 1.02 | 0.0847 | 0.975 (inactive) | 0.011 (active) | 0.0917 (active) | 0.94 (inactive) | 1.05 (inactive) | 0.997 (inactive) | 1.1 (inactive) | 0.0796 (active)
7 | CC1(C)S[C@@H]2[C@H](NC(=O)C(C(=O)O)c3ccccc3)C(=O)N2[C@H]1C(=O)O (stereo not given in full) [Carbenicillin disodium salt] (20 µM) | 0 | 1.19 | 1.05 | 0.00334 | 1.02 (inactive) | 0.0162 (active) | 0.0824 (active) | 0.927 (inactive) | 0.986 (inactive) | 1.79 (active) | 1.05 (inactive) | 0.0579 (active)
8 | OC[C@@H](O)[C@@H](O)[C@@H](O)[C@@H](O)CO [Allitol] (50 µM) | 0.907 | 1.08 | 1.11 | 0.986 | 0.908 (inactive) | 1 (inactive) | 0.953 (inactive) | 1.02 (inactive) | 1.03 (inactive) | 0.992 (inactive) | 1.02 (inactive) | 0.932 (inactive)
9 | CC(C)c1nc(CN(C)C(=O)N[C@H](C(=O)N[C@@H](Cc2ccccc2)C[C@H](O)[C@H](Cc2ccccc2)NC(=O)OCc2cncs2)C(C)C)cs1 [Ritonavir] (20 µM) | 1.01 | 0.962 | 0.987 | 0.983 | 1.08 (inactive) | 0.822 (inactive) | 0.942 (inactive) | 0.943 (inactive) | 1.01 (inactive) | 0.99 (inactive) | 0.985 (inactive) | 0.939 (inactive)
10 | CC(NCCc1ccc(O)cc1)C(O)c1ccc(O)cc1 (stereo not given) [Ritodrine hydrochloride] (20 µM) | 0.998 | 0.987 | 0.985 | 0.697 | 0.979 (inactive) | 1 (inactive) | 1.02 (inactive) | 0.985 (inactive) | 1.01 (inactive) | 1.01 (inactive) | 1.01 (inactive) | 1.05 (inactive)
11 | CC[N+](C)(CC)CCOC(=O)C1c2ccccc2Oc2ccccc21 [Methantheline bromide] (20 µM) | 0.956 | 1.01 | 0.979 | 0.897 | 1.05 (inactive) | 0.999 (inactive) | 1.01 (inactive) | 1.04 (inactive) | 1.01 (inactive) | 1.02 (inactive) | 0.984 (inactive) | 1.05 (inactive)
12 | OC[C@H]1O[C@@H](O[C@@H]2[C@@H](CO)OC(O)(CO)[C@H]2O)[C@H](O)[C@@H](O)[C@H]1O (mixture of isomers) [Lactulose] (50 µM) | 1.06 | 0.906 | 1.01 | 0.977 | 1.01 (inactive) | 0.98 (inactive) | 1 (inactive) | 0.955 (inactive) | 1.02 (inactive) | 1.05 (inactive) | 0.994 (inactive) | 0.98 (inactive)
13 | Cc1c(O)c(=O)ccn1C [Deferiprone] (20 µM) | 1 | 0.999 | 1.04 | 1.06 | 1.03 (inactive) | 1.05 (inactive) | 1.02 (inactive) | 1 (inactive) | 1.01 (inactive) | 1.03 (inactive) | 0.999 (inactive) | 1 (inactive)
14 | Nc1nc(=S)c2ncn([C@@H]3O[C@H](CO)[C@@H](O)[C@H]3O)c2[nH]1 [Thioguanosine] (20 µM) | 0.927 | 0.951 | 1.03 | 0.773 | 0.953 (inactive) | 0.981 (inactive) | 0.955 (inactive) | 0.479 (inactive) | 1.01 (inactive) | 0.903 (inactive) | 1.03 (inactive) | 0.925 (inactive)
15 | Clc1ccc(C(Cn2ccnc2)OCc2csc3c(Cl)cccc23)c(Cl)c1 (stereo not given) [Sertaconazole nitrate] (20 µM) | 0.896 | 1.1 | 0.993 | 0.501 | 0.978 (inactive) | 1.12 (inactive) | 0.435 (active) | 1.08 (inactive) | 0.954 (inactive) | 0.973 (inactive) | 1.03 (inactive) | 0.591 (inactive)
16 | CC1(C)S[C@@H]2[C@H](NC(=O)C3(N)CCCCC3)C(=O)N2[C@H]1C(=O)O [Cyclacillin] (20 µM) | 0 | 1 | 1.02 | 0.0834 | 0.87 (inactive) | 0.0132 (active) | 0.0795 (active) | 0.887 (inactive) | 0.993 (inactive) | 1.36 (active) | 1 (inactive) | 0.0578 (active)
17 | N=c1nc(N2CCCCC2)cc(N)n1O [Minoxidil] (20 µM) | 0.888 | 0.963 | 1.03 | 0.722 | 0.98 (inactive) | 0.937 (inactive) | 1.01 (inactive) | 0.982 (inactive) | 0.987 (inactive) | 0.995 (inactive) | 1.01 (inactive) | 1.05 (inactive)
18 | COc1ccc(NS(=O)(=O)c2ccc(N)cc2)nn1 [Sulfamethoxypyridazine] (20 µM) | 0.883 | 1.01 | 0.983 | 1.01 | 1.06 (inactive) | 1.03 (inactive) | 1.17 (inactive) | 1.02 (inactive) | 1.03 (inactive) | 1.07 (inactive) | 1.1 (inactive) | 1.44 (inactive)
19 | Cc1cccc(C)c1NC(=O)C1CCCCN1C (stereo not given) [Mepivacaine hydrochloride] (20 µM) | 1.21 | 1.02 | 1.08 | 0.946 | 0.905 (inactive) | 1.02 (inactive) | 1.06 (inactive) | 1 (inactive) | 0.977 (inactive) | 1 (inactive) | 1.01 (inactive) | 1.05 (inactive)
20 | CCCCOC(=O)c1ccc(N)cc1 [Butamben] (20 µM) | 1.36 | 1 | 1.01 | 0.962 | 1 (inactive) | 1.04 (inactive) | 0.94 (inactive) | 0.935 (inactive) | 0.988 (inactive) | 1.01 (inactive) | 0.999 (inactive) | 0.915 (inactive)
21 | CCCCNC(=N)NC(=N)N [Buformin] (20 µM) | 1.02 | 0.988 | 0.986 | 1 | 1.03 (inactive) | 1.05 (inactive) | 0.934 (inactive) | 1.01 (inactive) | 1.01 (inactive) | 1.03 (inactive) | 1 (inactive) | 0.915 (inactive)
22 | CN(c1nccc(=O)[nH]1)C1CCN(c2nc3ccccc3n2Cc2ccc(F)cc2)CC1 [Mizolastine] (20 µM) | 1.22 | 1.02 | 1.04 | 1.24 | 1.03 (inactive) | 0.967 (inactive) | 0.973 (inactive) | 0.986 (inactive) | 0.991 (inactive) | 0.977 (inactive) | 0.982 (inactive) | 0.967 (inactive)
23 | Cc1c(F)c(N2CCNC(C)C2)cc2c1c(=O)c(C(=O)O)cn2C1CC1 (stereo not given) [Grepafloxacin] (20 µM) | 0.0227 | 0.0384 | 0.142 | 1.29 | 0.0669 (active) | 0.0355 (active) | 0.697 (inactive) | 0.738 (active) | 0.628 (active) | 0.155 (active) | 0.936 (inactive) | 0.731 (inactive)
24 | CN(C)CCC=C1c2ccccc2CCc2ccccc21 [Amitryptiline hydrochloride] (20 µM) | 1.05 | 1.04 | 1.06 | 1.12 | 0.911 (inactive) | 0.996 (inactive) | 0.973 (inactive) | 1.01 (inactive) | 0.936 (inactive) | 1.01 (inactive) | 1.02 (inactive) | 1.01 (inactive)
25 | CC/C(=C(/CC)c1ccc(O)cc1)c1ccc(O)cc1 [Diethylstilbestrol] (20 µM) | 0.583 | 0.984 | 1 | 0.991 | 1.03 (inactive) | 0.432 (active) | 0.88 (inactive) | 1 (inactive) | 1.01 (inactive) | 1.02 (inactive) | 0.993 (inactive) | 0.865 (inactive)
